Results published in PubChem BioAssay (NCI).
Compounds without any hit were thinned out: in the full panel of roughly 83,000, 20% have a hit.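 48-hour exposure, single concentration, 96-well plates; percent growth endpoint where 0 means no net growth. Active: below 10.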 Unmarked numbers belong to inactive results. Calls of active or inactive are those of the source.

How the values were obtained:
Experiment in all cases: NCI-60 one-dose screen, 48 h (100 = growth as untreated, 0 = no growth, -100 = all killed)
Settings in all cases: 10 µM unless noted
SK-MEL-2 melanoma = test system: SK-MEL-2 melanoma
EKVX NSCLC = test system: EKVX NSCLC
UO-31 renal = test system: UO-31 renal
TK-10 renal = test system: TK-10 renal
ACHN renal = test system: ACHN renal
CAKI-1 renal = test system: CAKI-1 renal
CCRF-CEM leukemia = test system: CCRF-CEM leukemia
MOLT-4 leukemia = test system: MOLT-4 leukemia
A498 renal = test system: A498 renal
SN12C renal = test system: SN12C renal

Structure (SMILES)	growth (SK-MEL-2 melanoma) [%]	growth (EKVX NSCLC)	growth (UO-31 renal)	growth (TK-10 renal)	growth (ACHN renal)	growth (CAKI-1 renal)	growth (CCRF-CEM leukemia)	growth (MOLT-4 leukemia)	growth (A498 renal)	growth (SN12C renal)
COc1ccc(C(=O)/C=C/C23c4ccccc4C(c4ccccc42)C2C(=O)NC(=O)C23)cc1 (centres undefined)	103	87.5%	72.6%	114%	95.4%	90.7%	89.8%	87.3%		
CNC=O	110	156%		101%	110%	99.6%		106%		
N#C/C=C(\c1ccc([N+](=O)[O-])cc1)n1nnc2cc(Cl)c(Cl)cc21	65.8	38.6%	-70.9% (active)	-16.2% (active)	-85% (active)	40.9%	9.49% (active)	22.4%		
Fc1ccc(Nc2nc(Nc3ccc(-c4nc5ccccc5[nH]4)cc3)c3cn[nH]c3n2)cc1	92.8	72.4%	79.8%	99.5%	78.9%	89.7%	31.9%	21.6%	101%	
Nc1c(C(=O)c2ccccc2)nnc2ncnn12	92		101%	96%	122%	104%	98.4%	95.8%	71.2%	101%
C[N+](C)(C)CCOC(OCC[N+](C)(C)C)(c1ccccc1)c1ccccc1	99.4	111%		109%	97.6%	101%	105%	102%	113%	
C[C@@H]1C(=O)N(C[C@H](Cc2ccccc2)NC(=O)OCc2ccccc2)[C@]1(Cc1ccccc1)C(=O)OC(C)(C)C	76.8	60.3%	46.5%	67.2%		51.4%	72.2%	34%	54%	
COC(=O)/C(=C\c1ccc(OC)cc1)C(=O)N1c2ccccc2Sc2ccccc21	35.5	59.3%	52.6%	92.9%	58.3%	29.4%	43.1%	34.5%	7.6% (active)	
COc1ccccc1C(=O)NC(=S)Nc1ccc(-c2nc3ccccc3[nH]2)cc1	109	91.1%		59.6%	71.4%	105%	80.8%	91.9%		
CCN(CC)S(=O)(=O)c1ccc(O)c(NC(=O)c2[nH]c(C)c(C(C)=O)c2CCc2ccc(Cl)cc2)c1		78%	23.5%	53.9%	36.2%	56.8%	62%	28.3%	26%	43%
CN(C)c1ccc(/C=C2\C=C(c3ccccc3)N(CCc3ccccc3)C2=O)cc1		46.9%	61%	88.7%	57.6%	76.9%	102%	86.5%	72.8%	89.8%
COc1ccc(C2CC(c3ccc4ccccc4c3)=NN2c2nc(O)c(C3=c4cc(Cl)ccc4=NC3=O)s2)cc1 (centres undefined)		-74.3% (active)	-85% (active)	-66.6% (active)	-63.8% (active)	-50.4% (active)	-19% (active)	-21.5% (active)	-84.3% (active)	-30.5% (active)
COc1ccc(/C=C2\C=C(c3ccccc3)N(CCc3ccccc3)C2=O)cc1OC		56.1%	-47.5% (active)	-3.91% (active)	-32.5% (active)	62%	57.6%	34%	-75.4% (active)	53%
C=C1C(=O)O[C@H]2[C@H]1CC/C(Cn1cc(CNCCc3c[nH]c4ccccc34)nn1)=C\CC[C@@]1(C)O[C@@H]21		97.2%	80.7%	94.9%	87.4%	91.3%	16.4%	77.6%	103%	95%
CC(=O)Nc1nccs1		92.2%	84.7%	99.9%	98.1%	101%	96.4%	103%	73.6%	97.2%
CN1CCN(c2ccc(Nc3ncc(Cl)c(NC[C@@H]4CCCO4)n3)cc2)CC1		39%	-15.6% (active)	23.6%	1.78% (active)	26.6%	28%	16.8%	-25% (active)	28.2%
OC(COc1cccc2ccccc12)CN1CCN(c2ccccc2)CC1 (centres undefined)		103%	82.2%	104%	104%	47%		107%	95.5%	98.7%
CC(C)n1nc(C#Cc2cccc(NC(=O)c3cccc(C(F)(F)F)c3)c2)c2c(N)ncnc21		1.52% (active)	-51.4% (active)	-56.8% (active)	-31.9% (active)	-40.9% (active)		2.57% (active)	-80.6% (active)	-8.6% (active)
N#Cc1c(N)nc2c(nnn2-c2cccc(C(F)(F)F)c2)c1N		29.1%	58.2%	90.2%	87.7%	77.2%	87.9%	75.8%	97.7%	87.7%
COc1ccc(O)c(-c2cc(-c3ccccc3)c(C#N)c(=O)[nH]2)c1		104%	68.2%	88.2%	106%	95.1%	91.7%	102%	65.9%	85.1%
COc1ccc(-c2cc(-c3cc(OC)ccc3OC)[nH]c(=O)c2C#N)cc1		96.5%	64.4%	84.9%	85.3%	63%	76.9%	44.3%	-1.35% (active)	72%
CC/C=C/[C@@H]1C=C[C@@H]2CCC[C@H]2[C@@H]1CC[C@H](O)[C@H](C)N		82.3%	-80% (active)	8.1% (active)	-56.8% (active)	-50.6% (active)		-47.2% (active)	82.1%	41.1%
Clc1ccc(-c2nnc(-c3ccco3)o2)cc1		100%	84.4%	120%	100%	73.3%	87.4%	90.1%	103%	82.6%
Cn1cc(Nc2nccc(-c3ccc(N4CCCC4)c(C#N)c3)n2)cn1		57%	31.9%	40.7%	26.7%	16.7%	34%	17.2%	48%	44.9%
C[C@@H]1C(=O)N(C[C@@H](Cc2ccccc2)NC(=O)OCc2ccccc2)[C@]1(Cc1ccccc1)C(=O)OCc1ccccc1		18.1%	8.74% (active)	21.4%	22.3%	34.8%	67.3%	6.42% (active)	-13.8% (active)	41.7%
CCNCCNc1cc(-c2ccc(C#N)cc2)c(C#N)c2nc3ccccc3n12		76%	-21.3% (active)	82.3%	3.09% (active)	57.4%	27.5%	51.2%	60.7%	59.3%
CCNCCNc1cc(-c2ccc(C(=O)OC)cc2)c(C#N)c2nc3ccccc3n12		84.8%	-11.3% (active)	87.3%	36.4%	58.2%	-3.88% (active)	28.3%	81.9%	67.4%
CCNCCNc1cc(-c2ccc(F)cc2)c(C#N)c2nc3ccccc3n12		78.4%	39.9%	87.5%	9.08% (active)	71.2%	27.1%	61.4%	-9.7% (active)	70.9%
N#Cc1c(-c2ccc(C(F)(F)F)cc2)cc(N2CC(O)C2)n2c1nc1ccccc12		63.6%	54.5%	64%	43.4%	72.1%	102%	103%	-4.38% (active)	72.3%
